Test results taken from PubChem BioAssay (NCATS).
Inconclusive results are not listed. Where a call stands in place of a potency, no number is given. Activity calls are given as the source filed them. Calls follow the shape of the dose curve; as a rule, active = well fitted curve in the direction sought with a large enough effect; inconclusive = small, poorly fitted or top-dose-only effect, or another doubt; inactive = no such curve, though single readings can be large; an effect the other way counts as inactive or inconclusive.

What was measured:
[1] = Cellular Toxicity (caspase-3) HepG2 (AID 654); also: potency is read from the fitted curve at half-maximal effect;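 as to caspase-3 activation: cells exposed to compound for 16 hours before reading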
Summary of the method: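 Caspase 3/7 activation in HepG2 is measured as rising luminescence after a 16 hr treatment at 37 °C. Values are scaled between DMSO basal and 100 uM tamoxifen, and AC50 is fitted with the Hill equation.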

[2] = Cellular Toxicity (caspase-3) HUV-EC-C (AID 656)
Summary of the method: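 qHTS; HUV-EC-C, 1000 cells/well; 5 hr settle, 16 hr cmpd, 37°C; Caspase-Glo 3/7, 20 min RT; luminescence. Norm: DMSO = 0%, tamoxifen 100 uM = 100%. Hill-fit AC50.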

[3] = Cellular Toxicity (caspase-3) SHSY5Y (AID 657);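 also: cells exposed to compound for 16 hours at 37 °C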; also: potency is read from the fitted curve at half-maximal effect
Summary of the method: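 qHTS, SH-SY5Y, 1500 cells/well, 5 h pre-incubation 37 °C; compound 16 h 37 °C; Caspase-Glo 3/7 1 h RT; luminescence. Norm.: DMSO = 0, 10 uM staurosporine = 100%. Hill fit → AC50.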

[4] = Cellular Toxicity (caspase-3) BJ (AID 658)
Summary of the method: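 Caspase-Glo 3/7 luminescence, read 1 hr after reagent at room temperature, in normal BJ fibroblasts exposed 16 hours at 37 °C. AC50 values from Hill-equation concentration-response, scaled between DMSO basal and 10 uM staurosporine as 100%.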

[5] = Cellular Toxicity (caspase-3) MRC-5 (AID 659)
Summary of the method: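 Luminescent Caspase-Glo 3/7 read-out (1 h, room temperature) after a 16 h, 37 °C compound exposure of MRC-5 lung fibroblasts at 1500 cells/well. Concentration-response AC50 from Hill equation; 0% DMSO, 100% 10 uM staurosporine.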

[6] = Cellular Toxicity (caspase-3) Mesangial (AID 660); details: Potency: caspase-3 activation;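 also: combined caspase 3 and 7 activity read by Caspase-Glo luminescence; cells exposed to compound for 16 h before the caspase read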; also: potency is read from the fitted curve at half-maximal effect
From the text: NIH Chemical Genomics Center [NCGC]
NIH Molecular Libraries Screening Centers Network [MLSCN]
National Institutes of Environmental Health Sciences [NIEHS]
National Toxicology Program [NTP]
We have developed a 1536-well cell-based assay for quantitative high throughput screening (qHTS) against a number of cell lines to determine in vitro caspase 3/7 of small molecules. This particular assay uses the mesangial cell line which is derived from normal human renal glomeruli.
NCGC Assay Protocol Summary:
The Caspase-Glo 3/7 assay (Promega) is a homogeneous method to measure caspase-3 and caspase-7 activities in cultured cells. The quantitation of caspase 3/7 activity is based on the cleavage of a peptide-aminoluciferin substrate. After caspase cleaves the substrate the free aminoluciferin is liberated and serves as the substrate of luciferase, which generates the light. The luminescent signal is proportional to amount of caspase 3/7 activity present.
Using the Caspase-Glo 3/7 assay, the amount of caspase 3/7 activity was measured in the mesangial cell line with complete culture medium following compound treatment for 16 hours. The assay was performed in opaque white 1536-well plates. In the screen, tamoxifen and doxorubicin were used as positive controls. Library compounds were measured for their ability to cause the activation of caspase 3/7 in the cell line, as reflected by an increase in luminescence signal, in a concentration-dependent manner. Data were normalized to the controls for basal activity (DMSO only) and 100% stimulation (100 uM tamoxifen). AC50 values were determined from concentration-response data modeled with the standard Hill equation.
qHTS protocol for caspase 3/7 assay in mesangial cell line
[Step] [Parameter] [Value] [Description]
1. Reagent; 5 uL; 1000 mesangial cells/well
2. Time; 5 hr; 37 °C incubation
4. Controls; 23 nL; Tamoxifen 0.23 uM to 100 uM & doxorubicin 7.0 pM to 100 uM
5. Time; 16 hr; 37 °C incubation
6. Reagent; 5 uL; Caspase-Glo 3/7 reagent
7. Time; 20 min; Room Temperature
8. Detection; Luminescence; Viewlux plate reader
Keywords: caspase 3/7, apoptosis, mesangial cell line, luminescence, NTPHTS, NTPHTS_NCGC, NIEHS, EPA, DSSTox, MLSMR, MLSCN, NIH Roadmap, qHTS, NCGC

[7] = Cellular Toxicity (caspase-3) SK-N-SH (AID 661); also: potency is read from the fitted curve at half-maximal effect
Summary of the method: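 Cells were seeded and incubated 5 hr at 37 °C, dosed with compound over a concentration range for 16 hr, then given Caspase-Glo 3/7 reagent for 1 hr at room temperature before luminescence reading.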

[8] = Cellular Toxicity (caspase-3) H-4-II-E (AID 663); details: Potency: caspase-3 activation; also: potency is read from the fitted curve at half-maximal effect;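 as to caspase-3 activation: cells exposed to compound for 16 hr before readout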
Summary of the method: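 Caspase 3/7 activation measured by luminescent aminoluciferin substrate cleavage after 16 hr compound treatment of H-4-II-E cells in complete medium. Increase normalized between DMSO (basal) and 100 uM tamoxifen (100%); Hill-equation AC50 from concentration-response.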

[9] = Cellular Toxicity (caspase-3) Hek293 (AID 664);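 also: cells exposed to compound for 16 h at 37 °C before readout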
Summary of the method: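 qHTS, HEK293 (human embryonic kidney), 16 h cpd exposure in complete medium. Caspase-3/7 activation = luminescence increase; normalized to DMSO/100 uM tamoxifen; Hill-fit AC50.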

[10] = Cellular Toxicity (caspase-3) Jurkat (AID 655);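 also: cells exposed to compound for 16 h at 37 °C before reading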; also: potency is read from the fitted curve at half-maximal effect
Summary of the method: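 5000 Jurkat cells/well; compound 16 hr, 37 °C; Caspase-Glo 3/7 added, 20 min RT; luminescence read. Norm: DMSO = 0%, tamoxifen 100 uM = 100%. AC50, Hill model.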

SMILES | Potency [1] | outcome [2] | Potency [3] | outcome [4] | outcome [5] | Potency [6] | Potency [7] | Potency [8] | outcome [9] | Potency [10]
C[C@@H]1C[C@@H]([C@H](O)CC2CC(=O)NC(=O)C2)C(=O)[C@@H](C)C1 | inactive | inactive | inactive | inactive | inactive | inactive | inactive | 15.8 µM (active) | inactive | –
O=C(CCl)c1ccc(Cl)cc1Cl | inactive | inactive | 2.51 µM (active) | inactive | inactive | inactive | 1.58 µM (active) | – | – | 0.251 µM (active)
COP(=O)(OC)OC=C(Cl)Cl | inactive | inactive | inactive | inactive | inactive | inactive | inactive | inactive | inactive | inactive
CNC(=O)Oc1cccc2ccccc12 | inactive | inactive | inactive | inactive | inactive | inactive | inactive | inactive | inactive | inactive
Oc1c(Br)cc(Br)cc1Br | inactive | inactive | inactive | inactive | inactive | inactive | inactive | inactive | inactive | –
CC[n+]1c(-c2ccccc2)c2cc(N)ccc2c2ccc(N)cc21 | inactive | inactive | inactive | inactive | inactive | inactive | inactive | inactive | inactive | inactive
CN(C)C(=S)SSC(=S)N(C)C | inactive | inactive | inactive | inactive | inactive | 0.398 µM (active) | inactive | inactive | inactive | 0.0631 µM (active)
CCCCCCCCCCCC[N+](C)(C)CCOc1ccccc1 | 39.8 µM (active) | inactive | inactive | – | – | inactive | – | – | inactive | –
